Values joined by “and” are separate entries in the source; they are usually repeats but may differ in a detail not shown here. Equal values may be shown once. Inconclusive results are not listed. Where a call stands in place of a potency, no number is given. Active and inactive are the calls of the source. The call rests on the fitted dose curve; in most records, active means well fitted inhibition curve with a large enough effect; inconclusive means small, poorly fitted or top-dose-only effect; inactive means flat fitted curve, though single readings scatter.

DNA dC->dU-editing enzyme APOBEC-3G (Homo sapiens), sequence (Q9HC16 whole entry, looked up): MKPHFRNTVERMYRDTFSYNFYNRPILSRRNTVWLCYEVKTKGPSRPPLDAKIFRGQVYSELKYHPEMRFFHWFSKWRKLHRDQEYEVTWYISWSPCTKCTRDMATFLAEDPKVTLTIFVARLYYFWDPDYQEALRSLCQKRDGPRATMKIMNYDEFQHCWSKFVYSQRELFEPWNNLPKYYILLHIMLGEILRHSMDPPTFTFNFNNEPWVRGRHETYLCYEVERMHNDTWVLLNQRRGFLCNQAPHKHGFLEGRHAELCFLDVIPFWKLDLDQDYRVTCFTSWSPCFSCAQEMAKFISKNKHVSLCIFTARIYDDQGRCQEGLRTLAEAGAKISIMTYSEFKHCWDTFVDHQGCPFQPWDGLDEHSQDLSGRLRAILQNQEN
Ubiquitin carboxyl-terminal hydrolase 1 (Homo sapiens), sequence (O94782 whole entry, looked up): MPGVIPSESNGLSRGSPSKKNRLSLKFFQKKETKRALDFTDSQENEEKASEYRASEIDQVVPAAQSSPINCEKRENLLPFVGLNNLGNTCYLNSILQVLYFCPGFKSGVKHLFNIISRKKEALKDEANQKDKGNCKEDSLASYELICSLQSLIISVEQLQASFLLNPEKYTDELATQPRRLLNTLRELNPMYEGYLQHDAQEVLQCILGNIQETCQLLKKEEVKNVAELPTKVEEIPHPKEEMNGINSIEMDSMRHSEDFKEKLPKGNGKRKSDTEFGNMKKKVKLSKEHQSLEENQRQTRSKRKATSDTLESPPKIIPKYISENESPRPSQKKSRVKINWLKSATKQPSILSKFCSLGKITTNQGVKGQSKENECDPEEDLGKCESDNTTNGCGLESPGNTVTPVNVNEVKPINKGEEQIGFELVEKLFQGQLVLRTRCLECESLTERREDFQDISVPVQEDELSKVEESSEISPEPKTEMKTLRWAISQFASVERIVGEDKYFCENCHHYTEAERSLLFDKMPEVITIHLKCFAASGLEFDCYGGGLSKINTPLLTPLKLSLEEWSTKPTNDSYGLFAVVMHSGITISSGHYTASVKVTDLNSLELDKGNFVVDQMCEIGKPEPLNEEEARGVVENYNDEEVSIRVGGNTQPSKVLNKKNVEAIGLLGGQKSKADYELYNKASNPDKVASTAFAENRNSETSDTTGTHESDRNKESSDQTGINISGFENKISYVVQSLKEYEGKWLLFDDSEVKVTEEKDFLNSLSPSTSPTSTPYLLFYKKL

The first test addresses Ubiquitin carboxyl-terminal hydrolase 1 (Homo sapiens) (UniProt O94782). The experiment in a line: Inhibitors of USP1/UAF1: Pilot qHTS (AID 504865). Further: nearly all actives have a fitted effect of over 35% in size. Further: potency means the concentration at half of the fitted maximal effect. The following applies: purified USP1/UAF1, Ub-rhodamine cleavage fluorescence; series mostly up to 54.9 µM. A digest of the protocol: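 Enzyme-free wells gave the negative control, while test wells held 1nM USP1/UAF1 preincubated with compound for 15 min at room temperature. Ub-Rho at 150nM final started the reaction, and fluorescence at 480/540 nm was recorded kinetically.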
Take `COc1ccc2[nH]cc(CCNc3ncnc4ccc(-c5ccc6c(c5)OCO6)cc34)c2c1`: the Potency result was “inactive”.
On to `CN=C1N[C@H](c2ccccc2)N(c2ccccc2)S1`, for which the Potency result is “inactive”.
On to `COc1cc(/C=C/C(=O)/C=C(O)/C=C/c2ccc(O)c(OC)c2)ccc1O`, for which the Potency was 12.6 µM (active) and 31.6 µM (active).
The same measure, in the same setting: in the case of `COc1cccc(-c2cc(NCCc3c[nH]c4ccc(OC)cc34)ncn2)c1` it was “inactive”; in that of `COc1ccccc1CNc1ncnc2ccc(-c3ccccc3C#N)cc12`, “inactive”.
On the same count and under the same terms, in the case of `Cc1ccccc1-c1ccc2ncnc(N(C)C)c2c1` it was “inactive”; in that of `N[C@@H](C(=O)O)c1ccc(O)c(C(=O)O)c1`, “inactive”.
Take `O=c1ccc2cc(O)c(O)cc2o1`: the Potency entry was “inactive”.
In the case of `COc1ccc2[nH]cc(CCNc3nc(-c4ccc(C(=O)N(C)C)cc4)nc4ccccc34)c2c1`, the Potency result was “inactive”.
In the case of `CCCCCC/C=C\CCCCCCCc1cccc(O)c1C(=O)O`, the Potency is 79.4 µM (active).
As for `COC(=O)c1c(C)cc(OC(=O)c2c(C)cc(O)c(C=O)c2O)c(C)c1O`, the Potency entry is “inactive”.
On the same count and under the same terms, to `Cc1[nH]ccc2c1[nH]c1cc(=O)ccc12` belongs “inactive”.
In the case of `COc1cc2ccc(=O)oc2cc1O`, the Potency result was “inactive”.
In the case of `CC[C@@]12CCCN3CCc4c(n(c5ccccc45)[C@](O)(C(=O)OC)C1)[C@H]32`, the Potency result is “inactive”.
For `N[C@H](Cn1ccc(=O)c(O)c1)C(=O)O`, the Potency entry was “inactive”.
`CC(=O)Oc1ccccc1C(=O)Oc1ccccc1C(=O)O`: the Potency entry is “inactive”.

Another test addresses DNA dC->dU-editing enzyme APOBEC-3G (Homo sapiens) (UniProt Q9HC16). The experiment in a line: qHTS for inhibitors of Vif-A3G interactions: Validation (AID 588379). The conditions noted are these: Vif-A3G protein interaction assay; series mostly up to 46.1 µM. A digest of the protocol:
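Yellow fluorescence (Ex 488, Em 500-530) of Vif-coexpressing HeLa A3G-eYFP cells, scanned by Acumen cytometer, reports blocked A3G degradation. Cells plated at 700/well overnight at 37 deg C before compound addition, then a further overnight compound incubation at 37 deg C.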
On the technique in general: In qHTS, concentration-response curves come from the screen itself.
With `CN=C1N[C@H](c2ccccc2)N(c2ccccc2)S1`, the compound was classed as inactive.
With `CCCC[P+](CCCC)(CCCC)Cc1ccc(NC(=O)[C@@H](Cc2ccc3ccccc3c2)NC(=NC2CCCCC2)NC2CCCCC2)cc1`, the result was inactive.
With `C/C(=C\COc1cc(=O)[nH]c2ccccc12)CCC(O)C(C)(C)O` (centres undefined), the call was inactive.
As for `N[C@@H](C(=O)O)c1ccc(O)c(C(=O)O)c1`, the compound was classed as inactive.
Consider `Cc1cc(C)c(S(=O)(=O)Nc2ccccc2C(F)(F)F)c(C)c1`, for which the outcome was inactive.
For `CCCNC(=O)N1N=C(c2ccc(N)cc2)c2cc3c(cc2[C@H]1C)OCO3`, the compound was called inactive.
Same read-out and setting: in the case of `Cc1[nH]ccc2c1[nH]c1cc(=O)ccc12` it was “inactive”; in that of `COc1cc2ccc(=O)oc2cc1O`, “inactive”; in that of `CCCCCCCNS(=O)(=O)c1cccc2c(Cl)cccc12`, “inactive”.
For `O=[N+]([O-])c1cccc2c[nH]nc12`, the compound was classed as inactive.
Same read-out and setting: to `CC[C@@]12CCCN3CCc4c(n(c5ccccc45)[C@](O)(C(=O)OC)C1)[C@H]32` belongs “inactive”; to `COc1cc2c(cc1OC)C(=O)Cc1ccc3c(c1CN(C)CC2)OCO3`, “inactive”; to `N[C@H](Cn1ccc(=O)c(O)c1)C(=O)O`, “inactive”.

Values taken from PubChem BioAssay (NCATS).
